According to PubChem BioAssay:
Activity calls are given as the source filed them.

How the values were obtained:
[1] = target: Albumin (Bos taurus) (UniProt P02769); assay: compounds binding labelled BSA control protein – biochemical, small-molecule microarray, Alexa647 label, 635/667 nm fluorescence, artefact control for SMM control protein annotation, profiling panel (AID 1118); conditions: BSA-A647 binding, fluorescence 635 nm, higher = more signal;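 also: score merges 667 nm emission intensity and signal-to-noise per printed compound spot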
Albumin (Bos taurus), sequence (P02769 whole entry, looked up): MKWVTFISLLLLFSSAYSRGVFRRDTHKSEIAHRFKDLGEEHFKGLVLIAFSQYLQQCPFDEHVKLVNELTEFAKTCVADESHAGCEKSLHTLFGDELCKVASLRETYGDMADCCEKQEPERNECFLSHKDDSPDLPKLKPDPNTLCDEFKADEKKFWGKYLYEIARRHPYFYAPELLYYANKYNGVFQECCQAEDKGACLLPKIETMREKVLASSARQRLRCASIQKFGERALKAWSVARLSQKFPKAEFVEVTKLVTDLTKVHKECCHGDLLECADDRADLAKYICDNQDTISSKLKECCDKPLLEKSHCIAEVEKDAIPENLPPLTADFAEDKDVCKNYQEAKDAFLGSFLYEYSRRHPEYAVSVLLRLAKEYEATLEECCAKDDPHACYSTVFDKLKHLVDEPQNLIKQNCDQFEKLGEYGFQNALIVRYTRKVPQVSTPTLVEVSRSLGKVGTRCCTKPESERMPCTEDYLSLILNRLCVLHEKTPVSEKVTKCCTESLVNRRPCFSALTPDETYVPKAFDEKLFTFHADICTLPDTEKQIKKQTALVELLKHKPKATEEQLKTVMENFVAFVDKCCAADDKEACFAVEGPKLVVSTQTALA

[2] = probe aXIP binding to arrayed compounds – biochemical, NeuroSMM set, 635/667 nm fluorescence, primary screen (AID 1119); conditions: small-molecule microarray, higher = more signal, called active from +8 up or from −8 down;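 also: probe is the protein aXip251-270 applied at 1 µg/mL to compound-printed slides; binding of probe to printed compounds measured as 667 nm fluorescence plus signal to noise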
[3] = probe aNOTCH3 binding on compound microarray – biochemical, small-molecule microarray, 635/667 nm fluorescence, primary screen (AID 1120); conditions: higher = more signal;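 also: probe is a biotin-tagged antibody raised against NOTCH3 rather than NOTCH3 protein; score merges spot fluorescence near 667 nm with spot signal to noise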
[4] = probe aNOTCH2 binding on compound microarray – biochemical, small-molecule microarray, 635/667 nm fluorescence, primary screen (AID 1121); conditions: higher = more signal;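 also: score merges feature fluorescence read at 667 nm with its signal to noise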
[5] = target: Carbonic anhydrase 2 (Homo sapiens) (UniProt P00918); assay: compounds binding carbonic anhydrase 2 – biochemical, small-molecule microarray, Alexa647-labelled CAII, profiling panel (AID 1122); conditions: CAII-A647 binding fluorescence, higher = more signal
[6] = COS7 lysate on small-molecule microarray, probe aHis, 635 nm (AID 1123); conditions: COS7 cell lysate, fluorescence, higher = more signal;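 also: z-score combines 667nm fluorescence intensity with signal-to-noise per printed compound spot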
[7] = probe aLAP1 signal on lysate-treated microarray – cell lysate, small-molecule microarray, COS7 lysate, primary screen (AID 1124); conditions: probe aLAP1, fluorescence, higher = more signal;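 also: lysate comes from COS7 cells expressing LAP1 and is applied at 0.3 µg/mL; score merges spot fluorescence near 667 nm with signal-to-noise over triplicate slides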
[8] = system: Sam68 (KHDRBS1); assay: compounds binding KHDRBS1 protein – biochemical, small-molecule microarray, 635 nm fluorescence, primary screen (AID 1125); conditions: higher = more signal;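 also: score merges 667 nm channel intensity with signal to noise over triplicate slides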
[9] = system: Chordin-like protein 2 (CHRDL2); assay: compounds binding chordin-like 2 – biochemical, small-molecule microarray, 635 nm fluorescence, primary screen (AID 1126); conditions: fluorescence 635 nm, higher = more signal;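 also: printed compound slides probed with Chrdl2 protein at 4 µg/mL for 1 h at 4 C; score merges 667 nm emission intensity with signal to noise over three replicate slides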
[10] = target: Concanavalin-A (Canavalia ensiformis) (UniProt P02866); assay: compounds binding concanavalin A lectin – biochemical, small-molecule microarray, Alexa647 label, 635 nm, artefact control for SMM control protein annotation, primary screen (AID 1127); conditions: ConA-A647 binding fluorescence, higher = more signal;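 also: z combines 667 nm emission intensity with signal-to-noise across three replicate slides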
Concanavalin-A (Canavalia ensiformis), sequence (P02866 whole entry, looked up): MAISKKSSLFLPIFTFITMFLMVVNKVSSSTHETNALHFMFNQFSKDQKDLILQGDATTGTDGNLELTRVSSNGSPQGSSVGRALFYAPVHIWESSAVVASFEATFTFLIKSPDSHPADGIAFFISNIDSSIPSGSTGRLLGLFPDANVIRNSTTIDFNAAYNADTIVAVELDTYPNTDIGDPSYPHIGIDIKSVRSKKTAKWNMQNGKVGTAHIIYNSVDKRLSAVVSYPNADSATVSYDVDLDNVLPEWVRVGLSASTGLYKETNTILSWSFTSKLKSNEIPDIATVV

[11] = compounds binding Alexa647 anti-His antibody – biochemical, small-molecule microarray, 635 nm fluorescence, artefact control for SMM control protein annotation, primary screen (AID 1128); conditions: higher = more signal;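 also: score merges feature fluorescence with signal-to-noise for each printed compound spot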
[12] = system: Human papillomavirus type 1a E7 protein (residues 1-88); assay: HPV1a E7 small-molecule binders, primary screen, biochemical, small-molecule microarray, residues 1-88, 635 nm (AID 1129); conditions: small-molecule microarray binding, fluorescence 635 nm; higher = more signal
[13] = target: Focal adhesion kinase 1 (Homo sapiens) (UniProt Q05397); assay: PTK2 protein binding on printed compound slides – biochemical, small-molecule microarray, 635/667 nm fluorescence, BSA, DTT, primary screen (AID 1130); conditions: 635 nm fluorescence, higher = more signal;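 also: composite of spot emission at 667 nm and signal to noise over triplicate slides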
Focal adhesion kinase 1 (Homo sapiens), sequence (Q05397 whole entry, looked up): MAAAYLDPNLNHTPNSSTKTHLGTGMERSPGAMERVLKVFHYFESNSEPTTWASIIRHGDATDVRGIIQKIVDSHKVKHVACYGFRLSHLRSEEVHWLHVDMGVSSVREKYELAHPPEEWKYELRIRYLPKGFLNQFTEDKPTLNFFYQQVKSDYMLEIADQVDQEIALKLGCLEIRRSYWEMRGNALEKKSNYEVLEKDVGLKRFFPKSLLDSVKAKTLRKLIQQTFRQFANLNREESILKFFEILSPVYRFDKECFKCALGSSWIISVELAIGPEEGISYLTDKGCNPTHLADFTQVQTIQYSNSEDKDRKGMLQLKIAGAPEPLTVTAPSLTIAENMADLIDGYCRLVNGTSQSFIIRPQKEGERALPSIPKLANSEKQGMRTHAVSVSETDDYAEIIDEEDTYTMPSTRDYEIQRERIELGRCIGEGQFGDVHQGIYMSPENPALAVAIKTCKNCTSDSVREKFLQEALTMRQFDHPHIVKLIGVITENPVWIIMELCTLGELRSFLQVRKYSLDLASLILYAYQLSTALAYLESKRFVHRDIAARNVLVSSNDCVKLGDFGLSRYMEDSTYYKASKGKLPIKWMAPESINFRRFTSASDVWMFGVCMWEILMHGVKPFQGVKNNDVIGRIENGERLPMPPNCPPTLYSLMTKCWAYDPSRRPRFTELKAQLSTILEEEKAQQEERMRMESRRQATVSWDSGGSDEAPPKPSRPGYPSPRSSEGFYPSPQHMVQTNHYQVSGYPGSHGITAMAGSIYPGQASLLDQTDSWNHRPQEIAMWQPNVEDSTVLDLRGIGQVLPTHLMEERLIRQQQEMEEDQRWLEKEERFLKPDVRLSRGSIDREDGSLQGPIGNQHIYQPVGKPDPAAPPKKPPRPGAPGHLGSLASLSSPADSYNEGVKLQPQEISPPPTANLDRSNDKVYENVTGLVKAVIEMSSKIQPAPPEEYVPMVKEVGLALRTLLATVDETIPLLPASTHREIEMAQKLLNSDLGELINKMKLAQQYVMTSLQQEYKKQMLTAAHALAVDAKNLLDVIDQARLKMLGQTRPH

[14] = system: Fibrinogen (Alexa647-labelled); assay: Alexa647-fibrinogen binding to printed small molecules – biochemical, small-molecule microarray, 635/667 nm fluorescence, artefact control for SMM control-protein annotation, profiling panel (AID 1131); conditions: fibrinogen-A647 binding fluorescence, higher = more signal;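 also: z-score merges 667 nm fluorescence with per-spot signal-to-noise over triplicate slides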
[15] = target: Follistatin (Homo sapiens) (UniProt P19883); assay: FST protein binding to printed compounds – biochemical, small-molecule microarray, 635/667 nm fluorescence, primary screen (AID 1132); conditions: 635 nm fluorescence, higher = more signal
Follistatin (Homo sapiens), sequence (P19883 whole entry, looked up): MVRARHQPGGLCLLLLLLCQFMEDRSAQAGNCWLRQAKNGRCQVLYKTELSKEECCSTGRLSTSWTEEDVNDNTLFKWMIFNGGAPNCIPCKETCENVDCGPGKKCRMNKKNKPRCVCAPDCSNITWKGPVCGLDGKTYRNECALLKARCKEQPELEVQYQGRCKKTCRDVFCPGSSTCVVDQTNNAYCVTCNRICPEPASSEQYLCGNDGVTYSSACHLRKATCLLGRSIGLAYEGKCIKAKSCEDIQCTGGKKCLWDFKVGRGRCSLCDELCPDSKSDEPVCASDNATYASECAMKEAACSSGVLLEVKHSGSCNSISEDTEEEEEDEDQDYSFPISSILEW

[16] = target: Fibroblast growth factor 2 (Homo sapiens) (UniProt P09038); assay: basic fibroblast growth factor binding to printed compounds – biochemical, small-molecule microarray, 635/667 nm fluorescence, primary screen (AID 1133); conditions: FGF2, fluorescence 635/667, higher = more signal
Fibroblast growth factor 2 (Homo sapiens), sequence (P09038 whole entry, looked up): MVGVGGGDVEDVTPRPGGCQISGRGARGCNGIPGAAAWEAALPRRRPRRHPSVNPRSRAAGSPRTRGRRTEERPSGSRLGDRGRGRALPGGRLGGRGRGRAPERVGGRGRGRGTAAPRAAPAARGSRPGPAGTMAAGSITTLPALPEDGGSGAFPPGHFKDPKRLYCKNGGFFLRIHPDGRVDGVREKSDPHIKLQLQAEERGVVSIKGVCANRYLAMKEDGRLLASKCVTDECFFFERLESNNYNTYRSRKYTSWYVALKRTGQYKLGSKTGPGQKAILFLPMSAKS

[17] = JC-1 mitochondrial potential readout, lung cancer cells – cell-based, A549, JC-1 fluorescence, basal, 24 h, 100 nL, profiling panel (AID 1138); conditions: higher = more signal;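 also: A549 lung adenocarcinoma cells under basal conditions with no added stimulus; test concentration not given here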
[18] = system: Lefty1; assay: Lefty1 protein binding to printed compounds – biochemical, small-molecule microarray, 635/667 nm fluorescence, primary screen (AID 1139); conditions: fluorescence 635/667, higher = more signal
[19] = system: wheat germ agglutinin (Triticum aestivum), Alexa647-labelled; assay: Alexa647-WGA lectin binding to printed small molecules – biochemical, small-molecule microarray, 635/667 nm fluorescence, artefact control for SMM control-protein annotation, profiling panel (AID 1140); conditions: WGA-A647 binding, 635 nm fluorescence, higher = more signal;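 also: score merges 667 nm feature emission with signal to noise over triplicate slides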
[20] = target: Luciferin 4-monooxygenase (Photinus pyralis) (UniProt P08659); assay: inhibition of purified Photinus pyralis luciferase – biochemical, luminescence, purified enzyme, 2006 set, primary screen (AID 1141); conditions: purified firefly luciferase, SteadyGlo luminescence, 30 min; higher = more signal, called active from +8 up or from −8 down;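 also: cell-free assay with purified firefly luciferase at 100 ng per well in PBS; test concentration not given here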
Luciferin 4-monooxygenase (Photinus pyralis), sequence (P08659 whole entry, looked up): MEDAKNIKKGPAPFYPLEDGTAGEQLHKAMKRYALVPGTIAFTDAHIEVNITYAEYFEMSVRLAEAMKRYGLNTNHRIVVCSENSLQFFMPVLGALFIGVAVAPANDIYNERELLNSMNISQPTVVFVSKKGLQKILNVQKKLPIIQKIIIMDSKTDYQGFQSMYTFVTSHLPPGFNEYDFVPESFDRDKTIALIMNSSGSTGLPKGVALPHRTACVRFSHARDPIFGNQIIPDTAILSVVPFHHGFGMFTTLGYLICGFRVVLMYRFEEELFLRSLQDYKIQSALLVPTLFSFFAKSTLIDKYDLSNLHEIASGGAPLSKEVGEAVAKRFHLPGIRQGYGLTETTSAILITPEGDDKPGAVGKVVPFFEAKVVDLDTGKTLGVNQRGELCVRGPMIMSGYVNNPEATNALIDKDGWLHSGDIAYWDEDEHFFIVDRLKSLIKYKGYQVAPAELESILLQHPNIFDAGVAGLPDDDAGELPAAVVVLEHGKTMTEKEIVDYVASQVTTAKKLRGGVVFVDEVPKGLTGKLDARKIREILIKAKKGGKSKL

SMILES	composite z-score [1]	composite Z-score [2]	composite z-score [3]	composite z-score [4]	composite z-score [5]	composite z-score [6]	composite z-score [7]	composite z-score [8]	composite z-score [9]	composite z-score [10]	composite z-score [11]	composite z-score [12]	composite z-score [13]	composite z-score [14]	composite z-score [15]	composite z-score [16]	z-score [17]	composite z-score [18]	composite z-score [19]	z-score [20]
OB1C=CCC(CCc2ccccc2)O1 (stereo not given)	-0.923	-0.601 (inactive)	-0.191	-0.153	-0.498	-0.622	-0.803	-1.31	0.317	-1.34	-0.837	-0.692	-0.153	-0.894	0.0417	0.712	1.13	-0.732	-0.477	-1.83 (inactive)
CCOC(=O)C1=C[C@@H](C(C)C)N(S(=O)(=O)c2ccc(C)cc2)[C@H]1c1ccccc1F	0.81	0.594 (inactive)	0.0576	-0.0877	0.62	1.66	-0.144	1.31	-0.333	1.17	0.654	1.2	-0.0031	1.02	0.96	0.307	2.33	0.187	0.927	1.82 (inactive)
CC1CC/C=C\[C@H]2OC34C=CCN(Cn5nnc6ccccc65)C(=O)[C@H]3N(CCCCCO)C(=O)[C@@H]4C2C(=O)O1 (stereo not given in full)	-1.22	0.19 (inactive)	-0.236	-0.106	0.548	0.737	0.434	0.479	-1.75	-0.845	0.429	-1.48	-0.281	-2.26	-1.16	-1.69	0.114	-0.425	1.24	0.932 (inactive)
COC(=O)c1c(CC[C@@H](CO)NC(=O)NCCc2c[nH]c3ccccc23)oc(C(=O)Cc2ccccc2)c1C(=O)OC	0.0018	-0.326 (inactive)	0.0842	-0.14	0.112	0.452	-0.161	0.583	0.149	0.467	0.108	0.27	0.131	0.273	0.368	0.251	-0.364	0.456	0.0707	0.521 (inactive)
CC(C)OC(=O)C=C1C[C@@H](c2cccc(Cl)c2)O[C@@H](c2cccc(Cl)c2)O1	0.466	0.806 (inactive)	-0.137	0.0234	0.299	1.68	0.484	-0.296	-0.579	0.99	1.72	0.824	0.526	-0.105	-0.545	-0.122	-0.143	-1.1	0.751	0.924 (inactive)
C=CCNC(=O)[C@@H]1[C@H]2C(=O)O[C@H](c3ccccc3)[C@H](c3ccccc3)N2[C@H](c2ccc(OCCO)cc2)[C@@]12C(=O)N(C(=O)OCCOC)c1ccc(C#CCC(C(=O)OC)C(=O)OC)cc12	0.371	0.0558 (inactive)	0.199	0.0278	0.637	1.37	1.05	1.31	0.665	1.09	1.67	1.16	1.31	0.603	1.24	1.48	-1.18	0.991	1.05	-0.262 (inactive)
C#CCN1[C@@H](Cc2ccc(O)cc2)C(=O)O[C@H](Cc2ccccc2)[C@@H]1/C=C/C1CC1	-0.545	0.228 (inactive)	0.14	-0.14	0.117	-0.225	0.472	-0.329	0.498	-0.457	-0.0341	-0.521	-0.102	0.123	0.623	0.571	-1.76	0.165	-0.202	-0.407 (inactive)
COC(=O)[C@@]1(Cc2ccc(OC)cc2)[C@H]2c3cc(C(=O)N4CCCC4)n(Cc4nc5ccccc5[nH]4)c3C[C@H]2CN1C(=O)c1ccccc1	1.08	0.234 (inactive)	0.537	0.013	0.78	3.39	1.13	1.32	-0.45	0.174	2.01	1.24	1.64	1.05	0.979	-0.202	1.92	-0.47	1.14	1.53 (inactive)
C=C(CCCC)/C(=C/C[C@@H](OC(C)=O)c1cccc(OCCO)c1)c1cnc2ccccc2c1	0.0156	0.785 (inactive)	0.0141	-0.124	0.687	0.366	-0.0843	0.788	0.777	0.606	1.35	0.157	-0.0542	0.0837	1.4	1.18	0.908	1.37	0.978	-0.245 (inactive)
C=C(CCCC)/C(=C/C[C@H](OC(C)=O)c1ccccc1OCCO)c1cnc2ccccc2c1	0.553	0.282 (inactive)	-0.12	-0.173	0.5	0.376	0.0282	0.8	0.77	0.706	0.528	0.545	-0.0464	-0.128	0.891	0.481	1.76	0.861	0.664	-0.895 (inactive)
COc1ccc(C#Cc2ccc3c(c2)[C@]2(C(=O)N3)[C@H](c3ccc(O)cc3)N3[C@H](c4ccccc4)[C@H](c4ccccc4)OC(=O)[C@H]3[C@@H]2C(=O)N2CCc3cc(OC)c(OC)cc3C2)cc1	0.719	1.39 (inactive)	0.0196	-0.12	0.459	1.33	0.326	1.31	0.356	1.12	0.645	1.19	0.174	0.933	1.15	1.36	-0.577	1.12	0.384	-0.798 (inactive)
CN1CCC(CCCO)=CC1c1cccs1 (stereo not given)	-0.552	0.639 (inactive)	-0.0048	-0.148	0.74	-0.743	-0.476	-0.203	-0.154	-0.384	-0.321	-0.902	-0.698	0.0141	-0.0163	0.184	0.391	0.118	-0.485	0.0421 (inactive)
